Measurements published in PubChem BioAssay (NCI).
Compounds without any hit were thinned out: in the full panel of roughly 79,000, 15% have a hit. Calls of active or inactive are those of the source. No stated cut-off is given here; in the data, active means growth inhibition above about 70%; inactive means the rest. Where a SMILES comes first, the peptide text is derived from it. The star is where a group is joined. Boc = CC(C)(C)OC(=O)*

Tests used:
[1] = NCI Yeast Anticancer Drug Screen. Data for the rad50 strain (AID 155);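 further: 0% = growth of vehicle-only cultures of the same strain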; conditions: S. cerevisiae rad50 strain growth inhibition; at 50.0 µM; active compounds read high
How it was run: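 Genetically altered yeast (DNA repair pathway); compound treatment; growth inhibition vs vehicle ctrl.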

[2] = NCI Yeast Anticancer Drug Screen. Data for the mec2-1 strain (AID 157); conditions: S. cerevisiae mec2-1 strain, at 50.0 µM, active compounds read high
How it was run: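 Growth inhibition is read against vehicle-treated controls after compound exposure of the mec2-1 yeast strain, which is defective in DNA damage repair or cell cycle control.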

[3] = NCI Yeast Anticancer Drug Screen. Data for the sgs1 mgt1 strain (AID 161);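 further: 0% = growth of cultures given vehicle only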; conditions: S. cerevisiae sgs1 mgt1 strain, at 50.0 µM, active compounds read high
How it was run: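 Compounds are added to genetically altered yeast, and growth is compared with cultures given vehicle alone to give percent inhibition.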

[4] = NCI Yeast Anticancer Drug Screen. Data for the cln2 rad14 strain (AID 165);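 further: 0% = growth equal to vehicle treated cultures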; conditions: S. cerevisiae cln2 rad14 strain, at 50.0 µM, active compounds read high
How it was run: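 Growth inhibition, relative to vehicle-treated controls, is the read-out. The test organism is a yeast strain with defined genetic alterations, cln2 rad14.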

[5] = NCI Yeast Anticancer Drug Screen. Data for the bub3 strain (AID 167); conditions: S. cerevisiae bub3 mutant strain, at 50.0 µM, active compounds read high
How it was run: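 Yeast carrying a defined mutation is treated with each compound, and growth is compared with that of vehicle-exposed cells to give inhibition.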

[6] = NCI Yeast Anticancer Drug Screen. Data for the mlh1 rad18 strain (AID 175); conditions: S. cerevisiae mlh1 rad18 strain growth inhibition; at 50.0 µM; active compounds read high
How it was run: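 Cells of a genetically altered yeast strain, deficient in DNA damage repair, were treated with compound. Their growth was then compared with that of vehicle-treated cultures to give inhibition.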

Measured: growth inhibition

O=c1c(O)c(-c2cc(O)c(O)c(O)c2)oc2cc(O)ccc12
inactive: [1] -35.5% | [2] -36.8% | [3] -24.3% | [4] -8.8% | [5] -32.8% | [6] -29.8%

CC(=O)Nc1cccc(Cc2ccccc2)c1
inactive: [1] 14.3% | [2] -14.4% | [3] 1.05% | [4] -67.2% | [5] -6.3% | [6] -4.6%

O=[N+]([O-])c1ccc2nc(C(F)(F)F)cc(Cl)c2c1
inactive: [1] 7.35% | [2] 5.3% | [3] 2% | [4] -66.9% | [5] -1.1% | [6] -9.75%

S=C(NNC(=S)Nc1ccccc1Cl)NNc1ccccc1
active: [1] 80.8% | [2] 82.8% | [3] 93.4% | [5] 82.8% | [6] 88.9%
inactive: [4] 68.2%

CCC1OC(=O)CC(O)C(C)C(OC2OC(C)CC(N(C)C)C2O)C(CC=O)CC(C)C(=O)/C=C/C2(C)OC2C1C (stereo not drawn)
inactive: [1] -6.9% | [2] -7.55% | [3] -11.3% | [4] -1.55% | [5] -14% | [6] 1.8%

COc1ccc2c(c1)C(=O)OCCC2
inactive: [1] 25.4% | [2] 17.5% | [3] -26.6% | [4] 10.3% | [5] -36.4% | [6] -9.95%

Cc1nc(Cc2n[nH]c(C)n2)n[nH]1
inactive: [1] 14.4% | [2] -6.65% | [3] 11.9% | [4] 15.2% | [5] 3.4% | [6] 14.3%

CCOC(=O)c1cccc(Cl)c1C(=O)O
inactive: [1] -7.75% | [2] -13.1% | [3] 0.25% | [4] -29.5% | [5] -4.05% | [6] -7.75%

S=C(Nc1ccc(Cl)cc1)Nc1ccc(Cc2ccc(NC(=S)Nc3ccc(Cl)cc3)cc2)cc1
inactive: [1] 53.9% | [2] 36.2% | [3] 49.6% | [4] 59.4% | [5] 53.6% | [6] 20.4%

CC(=S)NC=C(C(N)=O)C(N)=O
inactive: [1] 6.65% | [2] 1.05% | [3] 11.7% | [4] 16% | [5] -4.2% | [6] -16.5%

CCOC(=O)c1ccc(NC=O)cc1
inactive: [1] 4.1% | [2] 7.35% | [3] -8.75% | [4] -12.5% | [5] 1.95% | [6] -24.1%

CC(C)COC(=O)N1N=NC2C3CC(=O)C(O3)C21 (stereo not drawn)
inactive: [1] 9.8% | [2] -9.7% | [3] -14.2% | [4] 11.6% | [5] -7.75% | [6] -4.75%

O=[N+]([O-])CC1=CCCCC1
inactive: [1] 30.6% | [2] 12.2% | [3] 25.9% | [4] 4.05% | [5] -5.05% | [6] 16.6%

CN1C(=O)Cc2ccccc21
inactive: [1] 9.9% | [2] -7.25% | [3] -13.3% | [4] 11.5% | [5] 20.8% | [6] -1.05%

CC(C)(C)C(=O)Oc1ccc[nH]c1=O
inactive: [1] 23.4% | [2] -13.9% | [3] 2.35% | [4] -27.6% | [5] -13.7% | [6] -2.1%

COc1cc(C2c3cc4c(cc3OC3(OC)COC(=O)C23)OCO4)cc(OC)c1OC (stereo not drawn)
inactive: [1] 0.4% | [2] 13.4% | [3] 4.9% | [4] -13.9% | [5] -21.1% | [6] -21.4%

O=S1(=O)C2CCC(Br)C1CCC2Br (stereo not drawn)
inactive: [1] 9.65% | [2] 13.8% | [3] 7.65% | [4] 14.2% | [5] -2.65% | [6] 10.9%

O=c1[nH]cnc2c1CNC2
inactive: [1] 9.5% | [2] -2.5% | [3] -10.4% | [4] -65.8% | [5] -18.4% | [6] 1.6%

Cc1c[nH]c2nc(C)n(-c3ccccc3F)c(=N)c12
inactive: [1] -8.5% | [2] -2.75% | [3] -9.35% | [4] -8.7% | [5] -10.8% | [6] -0.95%

O=C(Nc1ccc(Br)cc1C(F)(F)F)C(F)(F)F
inactive: [1] 6% | [2] -5.7% | [3] -2.15% | [4] -28.9% | [5] 1.9% | [6] -16.2%

Nc1ccc2c(c1)C(=O)N(OS(=O)(=O)c1ccccc1)C2=O
inactive: [1] 55% | [2] 39% | [3] 41.2% | [4] 41% | [5] 35% | [6] 47.2%

O=c1[nH]cc(NS(=O)(=O)O)c(=O)[nH]1
inactive: [1] -2.15% | [2] -5.4% | [3] 6.5% | [4] 1.45% | [5] 2.95% | [6] -0.55%

N#C/C(=C\n1c(=S)[nH]c2ccc([N+](=O)[O-])cc21)c1cccc(Cl)c1
inactive: [1] -25.2% | [2] -13.9% | [3] -34.1% | [4] 3.75% | [5] -2.45% | [6] -11.2%

COC(=O)C(Cc1ccccc1)NC(=O)C(Cc1ccccc1)NC(=O)OC(C)(C)C (stereo not drawn) (Boc-Phe-Phe-OMe; configuration not given here)
inactive: [1] -7.05% | [2] -4.3% | [3] -18.9% | [4] -51% | [5] 0.15% | [6] -6.4%

O=C(O)CSc1cc(Br)c(Br)cc1C(=O)O
inactive: [1] 6.05% | [2] -11.3% | [3] -0.85% | [4] 9.5% | [5] 9.8% | [6] -15.9%

CN(C)c1ccc(C2(c3ccc(N(C)C)cc3)OC(=O)c3cc(N(C)C)ccc32)cc1
inactive: [1] 4.55% | [2] -6.2% | [3] -0.75% | [4] -31.7% | [5] 16.4% | [6] 33.7%

Oc1cc2c(cc1C(c1ccc(Cl)cc1)N1CCCCC1)OCO2 (stereo not drawn)
inactive: [1] 9.65% | [2] -1.6% | [3] 1.25% | [4] -6.4% | [5] 11.1% | [6] 5.75%

C/C(=N/OCCC(=O)O)C1CC1
inactive: [1] -2.85% | [2] -1.65% | [3] -1.35% | [4] 11.8% | [5] 7.9% | [6] -17.6%

S=C(Nc1ccccc1)Nc1nc(-c2ccccc2)c(N=Nc2ccccc2)s1
inactive: [1] 29.8% | [2] -1% | [3] 4.05% | [4] 10.1% | [5] 12.9% | [6] 2%

CC(=O)Oc1cccc2ccccc12
inactive: [1] -23.4% | [2] -25.5% | [3] 1% | [4] -109% | [5] -36.8% | [6] -5.65%

COC(=O)COC(=O)C1C(C(N)=O)N(CC(=O)OC)CCN1CC(=O)OC (stereo not drawn)
inactive: [1] 0.2% | [2] -0.9% | [3] -27.4% | [4] -7.35% | [5] -3.9% | [6] -5.95%

CCN(CC)CC1c2ccccc2C(CNc2ccccc2)N1C (stereo not drawn)
inactive: [1] 4.5% | [2] 29.4% | [3] -10.1% | [4] 14.2% | [5] 5.65% | [6] 7.65%

Nc1cccn2cnnc12
inactive: [1] 0.1% | [2] 15.9% | [3] -4.6% | [4] 17.4% | [5] 23.1% | [6] 19.4%

CC(=O)/C(=C\c1ccc([N+](=O)[O-])o1)C(=O)CCN(C)C
inactive: [1] 25.1% | [2] 38.4% | [3] 63% | [4] 22.9% | [5] 39.5%
active: [6] 84.8%

CCOc1cccc2c1N[S@@](=O)S2
inactive: [1] 4.85% | [2] -26.7% | [3] 11.5% | [4] 16.2% | [5] 7.8% | [6] 33.6%

CCCCCN(CCCCC)CC(O)c1cccc2c1cc(Br)c1ccccc12 (stereo not drawn)
inactive: [1] 30.7% | [2] 1.55% | [3] 8.7% | [4] 8.45% | [5] 0.85% | [6] 14.7%

Cc1cc(O[Si](C)(C)C)nc(O[Si](C)(C)C)n1
inactive: [1] 1.7% | [2] -3.7% | [3] 0.15% | [4] -49% | [5] -40.3% | [6] 11.9%

Cc1c(C2CC(=O)N(c3ccccc3)C2=O)c2ccccc2n1C (stereo not drawn)
inactive: [1] -6.25% | [2] -6% | [3] -7.4% | [4] -33.7% | [5] 1.85% | [6] -8.25%
